NTMT1 inhibitor: Primary qHTS for Inhibitors of N-terminal methyltransferase 1 (NTMT1): MTaseGlo Assay; N-terminal Xaa-Pro-Lys N-methyltransferase 1 (Homo sapiens), Q9BV86; NTMT1 MTase-Glo SAH luminescence, purified enzyme; Potency, µM (series often up to 114 µM), inactives show top-dose activity change, negative = inhibition, most hits filed as inhibitors; actives 2.5% (n = 59,000); AID 1645870, 2021;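 also: potency is read from the fitted curve at half-maximal effect; plate controls were DMSO vehicle for no effect and no enzyme for full effect; nearly all actives have a fitted effect of over 65% in size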
Target sequence (Q9BV86 whole entry, looked up): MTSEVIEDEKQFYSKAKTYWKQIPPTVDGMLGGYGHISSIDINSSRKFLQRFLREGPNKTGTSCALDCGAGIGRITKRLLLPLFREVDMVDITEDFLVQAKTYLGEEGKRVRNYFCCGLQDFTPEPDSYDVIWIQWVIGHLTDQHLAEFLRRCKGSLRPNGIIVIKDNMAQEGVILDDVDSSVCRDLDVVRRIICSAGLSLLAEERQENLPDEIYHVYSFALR
HTT promoter inh: Primary qHTS for Identification of Small Molecule Inhibitors of Huntingtin Promoter Activity | HEK293 HTT promoter firefly luciferase reporter, 24 h | Potency, µM (series often up to 57.5 µM), inactives show at the top dose activity change, negative = inhibition, actives largely listed as inhibitors | actives 0.93% (n = 48,000); also: potency is read from the fitted curve at half-maximal effect; nearly all actives have a fitted effect of over 50% in size
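Quantitative HTS used concentration series of up to 57.5 uM final on HEK293 luciferase reporter cells, 24 h at 37 degrees C. Readout was Dual-Glo firefly luminescence.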
HTT-AS promoter: Primary qHTS for Identification of Small Molecule Activators of Huntingtin-Antisense Promoter Activity; HEK293 HTT-AS promoter firefly luciferase reporter, 24 h; response scale: percent change from vehicle, -100% = no light; Potency, µM (top dose mostly 57.5 µM), without a hit: at the highest dose activity change, positive = activation, hits mostly activators; actives 0.24% (n = 48,000); AID 1508624, 2021; also: potency is read from the fitted curve at half-maximal effect; nearly all actives have a fitted effect of over 55% in size
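Firefly luciferase signal from promoter-reporter HEK293 cells was scaled between vehicle (0%) and zero RLU (-100%). Compounds were tested at final concentrations of up to 57.5 uM over 24 h at 37 degrees C. PTC124 at 50 uM final served as control inhibitor.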
FH mod: Identification of activators of human fumarate hydratase by quantitative high-throughput screening; Fumarate hydratase, mitochondrial (Homo sapiens), P07954; FH coupled MDH/diaphorase resazurin fluorescence, 15 min; Potency, µM (highest dose often 79.9 µM), for the others: at the highest dose activity change, negative = inhibition, usual class: inhibitors; actives 0.22% (n = 54,000); AID 1347055, 2019; also: potency is read from the fitted curve at half-maximal effect; % is scaled to controls: 0 for no effect and ±100 for the full control effect; the screen sought activators but most active calls are inhibition curves; nearly all actives have a fitted effect of over 45% in size
DYRK1A KinaseGlo: Assay for Inhibitors of Dual-Specificity Tyrosine-(Y)-Phosphorylation Regulated Kinase 1A (Kinase-Glo assay); shares compounds with NTMT1 inhibitor; recombinant DYRK1A, Kinase-Glo ATP depletion luminescence; actives 80% (n = 100); Potency, µM (titrated, usually from 76.9 µM), inactives show top-dose activity change, negative = inhibition, usual class: inhibitors
CLK4 KinaseGlo: Confirmation Assay for Inhibitors of CDC-like Kinase 4 (Kinase-Glo Assay): SAR round 2; shares compounds with NTMT1 inhibitor; recombinant Clk4, Kinase-Glo ATP luminescence, 4.5 h; Potency, µM (titrated, usually from 76.9 µM), for inactives: at the top dose activity, negative = inhibition, hits mostly inhibitors; actives 90% (n = 90); AID 493204, 2011
Sfp PPTase inh: qHTS Assay for Inhibitos of Bacillus subtilis Sfp phosphopantetheinyl transferase (PPTase): Chemistry Optimization Followup; purified Sfp PPTase enzyme activity, qHTS; actives 78% (n = 230); shares compounds with NTMT1 inhibitor; Potency, µM (top dose mostly 114 µM), without a hit: top-dose activity change, negative = inhibition, usual class: inhibitors
Bsub HM489 growth: qHTS for Inhibitos of Bacillus subtilis Sfp phosphopantetheinyl transferase (PPTase): Chemistry Optimization Followup in B. Subtilis HM489 | AID 540353, 2011 | Potency, µM (highest dose often 114 µM), inactives show top-dose activity change, negative = inhibition, most hits filed as inhibitors | shares compounds with NTMT1 inhibitor | B. subtilis HM489 (acpS-) growth, BacTiter-Glo, 5 h | actives 50% (n = 220)
Sfp PPTase gel: Gel-Based Assay for Inhibitos of Bacillus subtilis Sfp phosphopantetheinyl transferase (PPTase): Chemistry Optimization Followup | shares compounds with NTMT1 inhibitor | purified Sfp PPTase, gel-based product detection | Potency, µM (highest dose often 250 µM), inactives show top-dose activity change, negative = inhibition, usual class: inhibitors | actives 54% (n = 220) | AID 540355, 2011
Sfp SAR2: qHTS Assay for Inhibitors of Bacillus subtilis Sfp phosphopantetheinyl transferase (PPTase): SAR Round 2; shares compounds with NTMT1 inhibitor; purified Sfp enzyme, PPTase activity, qHTS; Potency, µM (highest dose often 57.1 µM), for the others: at the highest dose activity change, negative = inhibition, actives largely listed as inhibitors; actives 87% (n = 230); AID 602370, 2012
USP2a K63: Confirmation Assay for Inhibitors of Ubiquitin-specific Protease USP2a Using CHOP2 as the Reporter: K633; shares compounds with NTMT1 inhibitor; USP2 cleavage of DiUb K63-3IQF, fluorescence kinetic; Potency, µM (series often up to 57.5 µM), for the others: at the highest dose activity change, negative = inhibition, usual class: inhibitors; actives 80% (n = 30); AID 652172, 2013
Casp6 counter: qHTS for Inhibitors of Ubiquitin-specific Protease USP2a Using CHOP2 as the Reporter: Caspase 6 Assay | shares compounds with NTMT1 inhibitor | Caspase 6 enzyme, Caspase-Glo 6 luminescence | activity change, negative = inhibition, % at 46.1 µM | 30 tested, under 10 active
HSD17B4 counter: Extended Characterization of HPGD Inhibitors: Counterscreen Against HSD17b4; AID 743187, 2013; shares compounds with NTMT1 inhibitor; Potency, µM (series often up to 57.1 µM), for the others: at the top dose activity change, negative = inhibition, most hits filed as inhibitors; actives 10% (n = 230); purified HSD17B4, estradiol/NAD+, NADH fluorescence
ALDH1A1 inh: Extended Characterization of HPGD Inhibitors: Counterscreen Against ALDH1A1 | shares compounds with NTMT1 inhibitor | recombinant ALDH1A1, NADH fluorescence, propionaldehyde/NAD+ | Potency, µM (series often up to 57.1 µM), for the others: top-dose activity change, negative = inhibition, most hits filed as inhibitors | actives 93% (n = 230) | AID 743195, 2013
Target sequence (P00352 whole entry, looked up): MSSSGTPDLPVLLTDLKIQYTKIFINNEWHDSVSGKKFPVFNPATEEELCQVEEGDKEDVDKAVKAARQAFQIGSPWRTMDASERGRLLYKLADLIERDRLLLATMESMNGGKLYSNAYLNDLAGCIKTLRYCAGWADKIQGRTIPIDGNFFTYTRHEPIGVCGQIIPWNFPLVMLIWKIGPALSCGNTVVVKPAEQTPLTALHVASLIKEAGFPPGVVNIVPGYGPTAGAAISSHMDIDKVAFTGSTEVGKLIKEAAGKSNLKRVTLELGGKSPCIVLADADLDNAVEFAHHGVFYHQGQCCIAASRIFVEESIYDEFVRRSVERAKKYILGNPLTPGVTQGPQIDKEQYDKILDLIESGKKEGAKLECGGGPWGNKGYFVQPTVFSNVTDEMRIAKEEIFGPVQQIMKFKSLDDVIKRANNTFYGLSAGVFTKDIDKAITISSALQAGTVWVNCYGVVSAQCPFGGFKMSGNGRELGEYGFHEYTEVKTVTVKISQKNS
NNMT inh: Counterscreen qHTS for Inhibitors of N-terminal methyltransferase 1 (NTMT1): NNMT MTaseGlo assay; shares compounds with NTMT1 inhibitor; NNMT MTase-Glo luminescence, SAH detection; Potency, µM (highest dose often 57.1 µM), for the others: at the top dose activity, negative = inhibition, most hits filed as inhibitors; actives 10% (n = 120); AID 1645878, 2021
* hit, by the source's call; ? = inconclusive; nt = no result shown; ! = not confirmed by another sample; [ ] = another dose, or the depositor's remark. A selection: hits, their analogues and other compounds. The true share with any hit is near 4.7%. Calls follow the shape of the dose curve; as a rule, active = well fitted curve in the direction sought with a large enough effect; inconclusive = small, poorly fitted or top-dose-only effect, or another doubt; inactive = no such curve, though single readings can be large; an effect the other way counts as inactive or inconclusive.

SMILES | NTMT1 inhibitor | HTT promoter inh | HTT-AS promoter | FH mod | others
C=CC(C)(O)CC/C=C(\C)COC1O[C@H](CO)[C@@H](O)[C@H](O)[C@H]1O (stereo not given in full) | ? | nt | nt | -25.0%[53.3 µM]
Cc1ccc(S(=O)(=O)Nc2ccccc2C(=O)Nc2nc(-c3ccc(Cl)cc3)cs2)cc1 | -5.3% | nt | nt | nt | USP2a K63=4.3%;Casp6 counter=-7.3
Cc1ccc(S(=O)(=O)Nc2ccccc2C(=O)Nc2nc(-c3ccccc3)c(C)s2)cc1 | -5.8%[57.5 µM] | nt | nt | nt
O=C(O)c1ccc(-c2ccc3ncnc(NCCc4cnc[nH]4)c3c2)o1 | -3.0% | nt | nt | nt | DYRK1A KinaseGlo=9.23µM*
COC(=O)/C=C/C(=O)OC | 3.0% | nt | nt | nt
Cc1ccc(S(=O)(=O)Nc2ccccc2C(=O)Nc2nccs2)cc1 | 25.1% | nt | nt | nt | USP2a K63=?;Casp6 counter=16.7
FC(F)(F)c1cnc(N2CCN(C(=S)Nc3cc(Cl)ccn3)CC2)c(Cl)c1 | ? | nt | nt | nt | Sfp PPTase inh=9.37µM*;Bsub HM489 growth=11.8µM*;Sfp PPTase gel=?;Sfp SAR2=1.29µM*;HSD17B4 counter=-25.7%;ALDH1A1 inh=3.83µM*
Cc1ccc(S(=O)(=O)Nc2cnccc2C(=O)Nc2ccncc2)cc1 | ? | nt | nt | nt | USP2a K63=-11.6%;Casp6 counter=-20.5
C#Cc1cccc(Nc2ncnc3cc(OC)c(OCCCCCCC(=O)NO)cc23)c1 | 12.6µM* | 55.3%[116 µM] | ? | 10.8% | NNMT inh=?
Cc1cc(CS(=O)(=O)c2ccccc2)cc(OCc2ccc(CN3CCC[C@@H]3CO)cc2)c1 | 8.91µM*! | nt | nt | -4.7% | NNMT inh=-5.7%
Cc1ccc(S(=O)(=O)Nc2cnccc2C(=O)NCc2ccccc2)cc1 | 1.8%[57.5 µM] | nt | nt | nt
Cc1cc(-c2nnc3n2CCCCCC3)c(C)n1-c1ccccc1 | 11.8% | nt | nt | nt
Cc1cc(-c2nnc3n2CCCCC3)c(C)n1-c1ccc(Cl)c(Cl)c1 | 19.4% | nt | nt | nt | HSD17B4 counter=10.5%;ALDH1A1 inh=0.607µM*
Cc1ccc(S(=O)(=O)Nc2cc(Cl)ccc2C(=O)Nc2nc(-c3ccccc3)cs2)cc1 | 27.1µM*! | ? | -16.0% | -11.2%[53.3 µM] | USP2a K63=1.72µM*;Casp6 counter=-11.6
COc1cc2ncnc(Nc3ccc(O)cc3)c2cc1OC | -11.1%[57.5 µM] | nt | nt | 1.7%
Nc1ccccc1OCCn1c(CCNC(=O)C2CCCCC2)nc2ccccc21 | 29.4% | nt | nt | nt
Cc1cc(-c2nnc3n2CCCCC3)c(C)n1-c1ccc(Cl)cc1 | 23.0% | nt | nt | nt
Cc1cc(-c2nnc3n2CCCCC3)c(C)n1-c1cccc(C#N)c1 | 17.6% | nt | nt | nt | HSD17B4 counter=-0.5%;ALDH1A1 inh=?
OCc1ccc(-c2ccc3ncnc(NCCc4cnc[nH]4)c3c2)o1 | ? | nt | nt | nt | DYRK1A KinaseGlo=23.2µM*
CCC(C)(O)C(O)C(=O)OCc1ccc(O[C@@H]2O[C@H](CO)[C@@H](O)[C@H](O)[C@H]2O)cc1 (stereo not given in full) | 4.3%[29.8 µM] | nt | nt | -1.8%[53.3 µM]
Cc1ccc(S(=O)(=O)Nc2ccc(Br)cc2C(=O)Nc2nc(-c3ccccc3)cs2)cc1 | -15.1% | nt | nt | nt
O=C(O)c1ccc(O)c2ncc(-c3ccc(N4CCOCC4)cc3)cc12 | 9.7% | nt | nt | nt
CCNC(=O)c1ccc(-c2ccc3ncnc(NCCc4cnc[nH]4)c3c2)o1 | -3.0%[57.5 µM] | nt | nt | nt | CLK4 KinaseGlo=1.3µM*

Screens (PubChem)
